KLF5 inhibitor – suppresses KLF5 promoter-driven expression | inhibition, % at 5 µM | hit rate 0.23% among 290,000 | DLD-1 KLF5 promoter-luciferase reporter, luminescence;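 active means inhibition above a per-plate limit of that plate's mean compound inhibition plus 3 SD, cut at about 60% in these data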;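 further: 0% = DMSO wells and 100% = LY294002 at 200 µM; higher means less KLF5 promoter-driven luciferase light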
BaF3 tox – parental Ba/F3 viability inhibition as JAK2V617F counter-screen; CellTiter-Glo ATP luminescence; inhibition, % at 5.6 µM; hit rate 1.1% among 220,000;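 active means inhibition above a per-campaign cutoff, the mean inhibition of all tested compounds plus 3 SD, cut at about 27% in these data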;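 further: 0% = DMSO wells and 100% = JAK Inhibitor I control wells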
Ba/F3 V617F tox – reduce viability of Ba/F3 cells dependent on JAK2V617F | Ba/F3 EpoR-JAK2V617F viability, ATP luminescence | inhibition, % at 5.6 µM | hit rate 1.1% among 220,000;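 active means inhibition above the campaign mean plus 3 SD over all tested compounds, cut at about 24% in these data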;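 further: cytokine-independent growth of Ba/F3 cells driven by EpoR plus mutant JAK2; 0% = DMSO-treated cells and 100% = JAK inhibitor I control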
APP transl inh – APP translation inhibition; hit rate 0.82% among 190,000; inhibition, % at 2 µM; AID 1285; SH-SY5Y APP 5'UTR-luciferase reporter, luminescence;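 active means inhibition above a set limit, derived from the sample mean plus 3 SD, cut at about 45% in these data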
aSyn UTR inh – 5' untranslated region of α-synuclein, MLPCN primary screen; alpha-synuclein 5'UTR reporter, inhibitor activity; inhibition, % (tested at 7.5 µM); hit rate 0.82% among 300,000; AID 1813; in the data active means inhibition above about 60%;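 further: H4 neuroglioblastoma cells stably carrying SNCA 5'UTR luciferase fusion; 0% = DMSO wells and 100% = positive control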
IEC-6 tox-1 – IEC-6 cytotoxicity, counter-screen for KLF5 inhibitors; luminescence viability; hit rate 0.78% among 290,000; AID 1825; inhibition, % at 5 µM;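 further: 0% = plate median of test compound wells and 100% = cytotoxic reference compound wells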
KLF5 confirm – confirmation of KLF5 inhibitors | shares compounds with KLF5 inhibitor | DLD-1 KLF5 promoter firefly luciferase reporter, luminescence | inhibition, % at 4 µM | hit rate 79% among 610 | AID 1834;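 active means inhibition above a set limit taken from the earlier primary screen, cut at about 63% in these data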;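 further: 0% = DMSO wells and 100% = LY294002 at 200 µM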
IEC-6 tox-2 – counter-screen for KLF5 inhibitors: cytotoxicity in rat IEC-6 cells. AID 1905. shares compounds with KLF5 inhibitor. inhibition, % at 4 µM. hit rate 56% among 610. IEC-6 rat intestinal cells, viability luminescence; in the data active means inhibition above about 23%;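 further: cells exposed to compounds for 48 hours before viability read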
IEC-6 tox confirm – confirmation of cytotoxic compounds in rat IEC-6 intestinal epithelial cells | shares compounds with IEC-6 tox-1 | IEC-6 rat intestinal epithelial viability, luminescence | inhibition, % at 5 µM | hit rate 63% among 1,900;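 further: 0% = vehicle and 100% = reference cytotoxic drug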
* marks the source's active call; other numbers are inactive results. Compounds with a hit are over-represented: about 2.2% of the library has one in this group of screens. Unless noted, no stated cut-off is given here; in the data, active means inhibition above about 22%; inactive means the rest.

What do the screens show for `COc1ccccc1/C=C/C(=O)OCc1nc2ccccc2c(=O)[nH]1`?
KLF5 inhibitor: -8.5; BaF3 tox: 7.0; Ba/F3 V617F tox: 1.9; APP transl inh: 14.2; aSyn UTR inh: -37.2; IEC-6 tox-1: 1.0

What do the screens show for `CC(=O)c1ccc(OCc2cc(C(=O)N(C)CCOc3ccc(C)cc3)no2)cc1`?
KLF5 inhibitor: -149.6; aSyn UTR inh: -170.1; IEC-6 tox-1: 3.3

How did CCn1c(SCC(=O)Nc2ccccc2)nnc1-c1cccs1 do in these assays?
KLF5 inhibitor: -21.7; BaF3 tox: -2.5; Ba/F3 V617F tox: -3.2; aSyn UTR inh: 8.2; IEC-6 tox-1: -5.9

How did CN(C)c1nc(N(C)C)nc(N(C#N)CCOc2ccccc2)n1 do in these assays?
KLF5 inhibitor: -22.6; BaF3 tox: 7.4; Ba/F3 V617F tox: 3.4; APP transl inh: -17.6; aSyn UTR inh: -7.1; IEC-6 tox-1: 4.5

Results for Cc1csc(NC(=O)c2cc3c(s2)CCCCC3)n1 ?
KLF5 inhibitor: 72.3*; BaF3 tox: 2.5; Ba/F3 V617F tox: -3.3; APP transl inh: -128.6; aSyn UTR inh: 91.9*; IEC-6 tox-1: 0.1; KLF5 confirm: 51.9; IEC-6 tox-2: -1.0

Results for COc1ccc(C(=O)N/N=C/c2cc(Br)ccc2O)cc1OC ?
KLF5 inhibitor: 68.2*; BaF3 tox: -0.1; Ba/F3 V617F tox: 15.6; aSyn UTR inh: 44.0; IEC-6 tox-1: 4.1; KLF5 confirm: 91.8*; IEC-6 tox-2: -2.7

Results for Cc1c(C)c2ccc(OCC(=O)Nc3ccccn3)c(C)c2oc1=O ?
KLF5 inhibitor: 91.3*; aSyn UTR inh: 109.5*; IEC-6 tox-1: 10.0; KLF5 confirm: 40.3; IEC-6 tox-2: 12.1

How did O=C(Nc1nnc(-c2ccc(F)cc2)o1)c1cccc([N+](=O)[O-])c1 do in these assays?
KLF5 inhibitor: 71.8*; BaF3 tox: 10.2; Ba/F3 V617F tox: 0.7; APP transl inh: -20.2; aSyn UTR inh: 56.0; IEC-6 tox-1: 98.4*; KLF5 confirm: 27.0; IEC-6 tox-2: 17.2

How did Cc1nn(-c2nc3ccccc3[nH]2)c(=O)c2ccccc12 do in these assays?
KLF5 inhibitor: 110.0*; BaF3 tox: 87.2*; Ba/F3 V617F tox: 83.2*; APP transl inh: 74.1*; aSyn UTR inh: 115.0*; IEC-6 tox-1: 84.6*; KLF5 confirm: 104.5*; IEC-6 tox-2: 63.1*

Results for COc1ccc(/C=C/C(=O)c2cc(F)ccc2OC(=O)c2ccccc2OC)cc1OC ?
KLF5 inhibitor: 69.9*; BaF3 tox: 10.1; Ba/F3 V617F tox: 3.1; APP transl inh: 88.7*; aSyn UTR inh: 68.0*; IEC-6 tox-1: 52.4*; KLF5 confirm: 84.2*; IEC-6 tox-2: 39.8*; IEC-6 tox confirm: 41.4*

Results for Cc1ccc(C(=O)O/N=C(\N)c2ccccn2)c(Cl)c1 ?
KLF5 inhibitor: 96.0*; aSyn UTR inh: 107.6*; IEC-6 tox-1: 2.7; KLF5 confirm: 74.8*; IEC-6 tox-2: 8.5

What do the screens show for `Cc1ccc(S(=O)(=O)N2C(=O)CCC2C(=O)O/N=C(\N)c2ccccc2)cc1` (centres undefined)?
KLF5 inhibitor: -13.8; aSyn UTR inh: 3.6; IEC-6 tox-1: -3.9

How did CCCn1c(C)cs/c1=N\C(=S)Nc1ccccc1 do in these assays?
KLF5 inhibitor: 118.4*; BaF3 tox: 3.5; Ba/F3 V617F tox: 5.3; APP transl inh: -25.4; aSyn UTR inh: 2.2; IEC-6 tox-1: 8.0; KLF5 confirm: -18.3; IEC-6 tox-2: 4.6

Results for COC(=O)c1cc(C(=O)N2CCN(c3ccccc3OC)CC2)cc([N+](=O)[O-])c1 ?
KLF5 inhibitor: 73.6*; BaF3 tox: 70.6*; Ba/F3 V617F tox: 67.0*; APP transl inh: 92.5*; aSyn UTR inh: 43.7; IEC-6 tox-1: 69.0*; KLF5 confirm: 79.6*; IEC-6 tox-2: 63.1*

Results for Cc1cc(C(=O)Nc2ccc(Cl)cc2)c(C)n1-c1ccccc1 ?
KLF5 inhibitor: 74.0*; BaF3 tox: -1.4; Ba/F3 V617F tox: -2.6; aSyn UTR inh: 86.6*; IEC-6 tox-1: 4.3; KLF5 confirm: 87.3*; IEC-6 tox-2: -11.8

Results for CC(=O)c1ccc(Nc2cc(C)nc3c(C)cc(C)cc23)cc1 ?
KLF5 inhibitor: 67.4*; BaF3 tox: 81.4*; Ba/F3 V617F tox: 81.1*; APP transl inh: 89.1*; aSyn UTR inh: 21.1; IEC-6 tox-1: 73.2*; KLF5 confirm: 78.9*; IEC-6 tox-2: 49.5*

How did COc1ccc(-c2cnnn2-c2ccc([N+](=O)[O-])cc2)cc1 do in these assays?
KLF5 inhibitor: -1.4; aSyn UTR inh: -0.1; IEC-6 tox-1: -7.3

Results for O=C(OCC(=O)C12CC3CC(CC(C3)C1)C2)c1ccc(O)cc1O ?
aSyn UTR inh: -47.1

Results for Oc1c(CN2CCN(c3ccccc3)CC2)cc(Br)c2cccnc12 ?
KLF5 inhibitor: 51.9; BaF3 tox: 12.5; Ba/F3 V617F tox: 20.4; aSyn UTR inh: 85.5*; IEC-6 tox-1: 13.4; KLF5 confirm: 57.0; IEC-6 tox-2: 14.8

How did O=C(Nc1nc2ccccc2[nH]1)c1ccc(F)cc1 do in these assays?
KLF5 inhibitor: -15.1; BaF3 tox: 8.4; Ba/F3 V617F tox: 3.6; APP transl inh: -107.0; aSyn UTR inh: 28.1; IEC-6 tox-1: 6.5

What do the screens show for `COc1cccc(NC(=O)Nc2cccc(C(=O)O)c2)c1`?
KLF5 inhibitor: 75.5*; BaF3 tox: 0.8; Ba/F3 V617F tox: -1.9; APP transl inh: 51.1*; aSyn UTR inh: 40.7; IEC-6 tox-1: -4.0; KLF5 confirm: 65.0*; IEC-6 tox-2: -2.4

What do the screens show for `CC(C)c1ccc(/C=N/Nc2cc(N3CCOCC3)nc(N3CCOCC3)n2)cc1`?
KLF5 inhibitor: -17.6; BaF3 tox: 4.2; Ba/F3 V617F tox: 0.0; APP transl inh: -4.1; IEC-6 tox-1: -2.4

What do the screens show for `C/C(=N\NC(=O)c1ccccc1NC(=O)c1ccc(Cl)cc1)c1ccncc1`?
KLF5 inhibitor: 65.0*; BaF3 tox: 20.7; Ba/F3 V617F tox: 18.7; APP transl inh: -62.1; aSyn UTR inh: 28.0; IEC-6 tox-1: 13.0; KLF5 confirm: 107.0*; IEC-6 tox-2: 66.9*

Results for Oc1[nH]c2ccc(Br)cc2c1N=NC(=S)N1CCOCC1 ?
KLF5 inhibitor: 75.4*; BaF3 tox: 94.0*; Ba/F3 V617F tox: 95.0*; aSyn UTR inh: 38.8; IEC-6 tox-1: 88.4*; KLF5 confirm: 85.2*; IEC-6 tox-2: 56.3*

How did CCN(CC)S(=O)(=O)c1ccc(N/N=C/c2cc(OC)ccc2O)nc1 do in these assays?
KLF5 inhibitor: 67.7*; BaF3 tox: 54.5*; Ba/F3 V617F tox: 81.5*; APP transl inh: 74.0*; aSyn UTR inh: 86.8*; IEC-6 tox-1: 15.6; KLF5 confirm: 74.4*; IEC-6 tox-2: 3.9

Bioassay records deposited in PubChem BioAssay by several laboratories.
